Test results reported in PubChem BioAssay AID1347383 (Zoeller Lab, School of Medicine, Boston University, 2020).
Active and inactive are the calls of the source.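 The calls were made as follows: active = cell survival after UV exposure 2 SD above solvent-only control wells at 10 µM, confirmed on one or two repeats; inactive = the rest.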

Assay: protection of CHO cells from pyrene-fatty acid UV killing, primary screen, phospholipid biosynthesis inhibitor project, ZR-82 cells, Analyticon library, screen 2 (AID 1347383);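 also: survival reflects blocked phospholipid synthesis cutting uptake of the phototoxic fatty acid; compound and fatty acid exposure 3 h then viability read next day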
Conditions: ZR-82 CHO cells, CellTiter Blue, at 10 µM, peroxisome-deficient CHO-K1 variant, with DGAT-1, DGAT-2 and ACAT inhibitors

Row | SMILES | outcome
1 | CCCCCCOC1OC(COC2OCC(O)C(O)C2O)C(O)C(O)C1O (configuration not stated) | inactive
2 | CC(C)(O)/C=C/C1=CC(O)C(C)(O)CC1O (configuration not stated) | inactive
3 | CC(=O)c1c(O)cc(O)c(C/C=C(\C)CCC=C(C)C)c1O | inactive
4 | C=C[C@]1(C)C[C@](O)([C@@H]2OC2(C)C)Oc2c1c(=O)oc1cccc(CC)c21 | inactive
5 | CC(C)Cc1cnc(CCC(N)=O)c(=O)[nH]1 | inactive
6 | COC(=O)C1=CO[C@@H](C)[C@H]2CN3CCc4c([nH]c5ccccc45)[C@@H]3C[C@H]12 | active
7 | CC(C)(O)[C@@H]1CCC(C)([C@H]2CC[C@]3(C)[C@@H]2[C@H](O)CC2[C@@]4(C)CC[C@H](O)C(C)(C)[C@@H]4CC[C@]23C)O1 (some centres not stated) | inactive
8 | CC#CC#C/C=C1\C=CC2(OC=CC2OC(=O)C=C(C)C)O1 (configuration not stated) | inactive
9 | O=C(/C=C/c1ccc(O)cc1)c1c(O)cc(O)cc1O | inactive
10 | C=C(CO)C1Cc2c(ccc3c(=O)c4c(oc23)COc2cc(O)c(OC)cc2-4)O1 (configuration not stated) | inactive
11 | CO[C@H]1/C=C/[C@@](C)(O)/C=C/C(=O)O[C@H](C)[C@@H](C)CC/C=C/1C | inactive
12 | CC(C)(O)c1ccc2c(c1)CCC1C(C)(C(=O)O)CCCC21C (configuration not stated) | inactive
13 | COc1cc(OC)c(C(O)C(C)O)cc1OC (configuration not stated) | inactive
14 | CCC(O)/C=C1\OC(=O)C2=C1CCC=C2 (configuration not stated) | inactive
15 | COc1ccc2ccc(=O)oc2c1 | inactive
16 | COc1cc(OC)c2c(c1Cl)O[C@]1(C2=O)C(O)=CC(=O)C[C@H]1C | inactive
17 | CSCC1OC(n2cnc3c(=O)[nH]cnc32)C(O)C1O (configuration not stated) | inactive
